Compounds with a hit are over-represented: about 5.7% of the library has one in this group of screens.
DAX1 inh-1: DAX1 (NR0B1) inhibitors on StAR promoter, primary screen, cell-based, luminescence, SF-1 (NR5A1), full-length DAX-1 | HEK293T StAR-luciferase reporter, SF-1/DAX-1 repression relief | inhibition, % at 6.8 µM | 370,000 tested, 1.1% active;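 active means inhibition above the mean over all tested compounds plus 3 SD, cut at about 3.6% in these data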;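 further: 0% = DAX-1 cells with DMSO and 100% = cells lacking DAX-1 with DMSO; higher inhibition means more luminescence from relief of DAX-1 repression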
DAX1 inh-2: DAX1 (NR0B1) inhibitors, primary screen, cell-based, HEK293, Gal4-DAX1, luciferase luminescence | HEK293 Gal4-DAX1 luciferase reporter | 340,000 tested, 0.99% active | inhibition, % at 6.75 µM | Nuclear receptor subfamily 0 group B member 1 (Homo sapiens), P51843;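 active means inhibition above the mean over all tested compounds plus 3 SD, cut at about 4.2% in these data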;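 further: 0% = DAX1-transfected cells with DMSO and 100% = empty-vector control cells with DMSO; inhibition shows as a rise in luminescence from relieved DAX1 repression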
Target sequence (P51843 207-470 limits assumed): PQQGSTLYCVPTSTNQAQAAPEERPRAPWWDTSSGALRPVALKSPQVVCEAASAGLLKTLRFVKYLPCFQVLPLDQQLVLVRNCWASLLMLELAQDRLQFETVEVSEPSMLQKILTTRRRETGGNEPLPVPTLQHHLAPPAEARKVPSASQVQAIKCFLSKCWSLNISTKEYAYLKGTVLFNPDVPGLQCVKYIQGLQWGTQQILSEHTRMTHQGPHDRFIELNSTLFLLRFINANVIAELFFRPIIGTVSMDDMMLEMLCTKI
ssDAF-12 act: S. stercoralis DAF-12 nuclear receptor activators, primary screen, cell-based, luminescence, HEK293, GRIP1 co-expression, lit1-tk-luc. HEK293 ssDAF-12/GRIP1 lit1-tk-luc reporter; % of 3 µM dafachronic acid response. activation, % at 6.8 µM. 370,000 tested, 1% active;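 active means activation above the mean over all tested compounds plus 3 SD, cut at about 0.9% in these data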;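 further: 0% = DMSO-only wells and 100% = 3 µM delta7-dafachronic acid wells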
hgDAF-12 ag: H. glycines DAF-12 receptor agonists, primary screen, cell-based, luminescence, HEK293, GAL4 fusion, UAS-luciferase | Nuclear hormone receptor DAF-12 (Heterodera glycines), GAL4 fusion | HEK293 GAL4-hgDAF12 UAS-luciferase reporter, agonist luminescence; normalized to butyrate control | activation, % at 6.8 µM | 370,000 tested, 1.8% active;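 active means activation above a cutoff set at the mean of all screened compounds plus 3 SD, cut at about 10% in these data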;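 further: 0% = DMSO wells and 100% = sodium butyrate wells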
AHR act: AHR activators, primary screen, cell-based, luminescence, luciferase reporter, human. Aryl hydrocarbon receptor (Homo sapiens), P35869. AHR-responsive luciferase reporter cells. activation, % at 5 µM. 320,000 tested, 2.5% active; in the data active means activation above about 47%;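 further: 0% = vehicle wells and 100% = reference agonist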
hcDAF12 agonist: H. contortus DAF-12 nuclear receptor activators, primary screen, cell-based, luminescence, HEK293, lit1-tk-luc reporter; HEK293 hcDAF-12 lit1-tk-luc reporter; 0% DMSO, 100% Δ7-dafachronic acid; activation, % at 6.8 µM; 370,000 tested, 1.4% active; AID 652067, 2013;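 active means activation above the mean of all tested compounds plus 3 SD, cut at about 5.5% in these data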;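 further: 100% = response to 3 µM Δ7-dafachronic acid high control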
DAX1 conf: DAX1 (NR0B1) inhibitors relieving SF-1 repression, confirmation, cell-based, luminescence, HEK293T, full-length DAX-1, SF-1 activated StAR promoter. shares compounds with DAX1 inh-1. HEK293T StAR-promoter luciferase reporter, SF-1/DAX-1 repression. inhibition, % at 6.8 µM. 2,400 tested, 87% active;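 active means inhibition above the average of every tested compound plus 3 SD, cut at about 3.8% in these data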;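 further: 0% = DAX-1 cells with DMSO and 100% = no DAX-1 control cells with DMSO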
SF1 mutant ctr: StAR reporter signal changes without DAX1, counter-screen for DAX1 inhibitor project, cell-based, luminescence, AF-2 mutant SF-1, transactivation; HEK293 StAR-luciferase, SF-1 AF2 mutant; shares compounds with DAX1 inh-1; inhibition, % at 6.8 µM; AID 652136, 2013; 2,400 tested, 78% active;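 active means inhibition above the mean of all tested compounds plus 3 SD, cut at about 3% in these data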;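 further: 0% = DAX-1 transfected cells with DMSO and 100% = cells without DAX-1 with DMSO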
LXR ag: LXR agonists, Gal4 luciferase reporter, confirmation, counter-screen for hcDAF-12 agonist project, cell-based, luminescence, HEK293, H. contortus campaign. shares compounds with hcDAF12 agonist. HEK293 Gal4-LXR tk-luc reporter, 24 h; normalized: DMSO 0%, positive control 100%. activation, % at 6.8 µM. 3,400 tested, under 10 active;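 active means mean percent activation of the reporter above a cutoff set as the average over tested compounds plus their standard deviation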
hcDAF12 ag: H. contortus DAF-12 receptor agonists, confirmation, cell-based, luminescence, HEK293, lit1-tk-luc, triplicate. shares compounds with hcDAF12 agonist. activation, % at 6.8 µM. 3,400 tested, 61% active. HEK293 hcDAF-12 lit1-tk-luc reporter; % of Δ7-dafachronic acid response;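 active means mean activation across triplicate tests above the threshold derived from the earlier primary screen, cut at about 5.5% in these data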;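 further: 0% = DMSO only wells and 100% = 3 µM Δ7-dafachronic acid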
Numbers without * were called inactive; nt = not tested or not shown.

SMILES	DAX1 inh-1	DAX1 inh-2	ssDAF-12 act	hgDAF-12 ag	AHR act	hcDAF12 agonist	DAX1 conf	SF1 mutant ctr	LXR ag	hcDAF12 ag
CCOC(=O)c1sc(NC(=O)c2ccccc2F)c(C(N)=O)c1C	0.5	-0.8	-1.9	3.4	18.3	1.5	nt	nt	nt	nt
Cc1ccc(C)c(C2=CSC3=NS(=O)(=O)CCN23)c1	0.8	1.2	-1.5	0.6	2.2	-0.6	nt	nt	nt	nt
Cc1nc2cc(NC(=O)N3c4ccccc4CC3C)ccc2n1C (configuration not stated)	6.0*	-0.2	1.3*	10.0	8.7	6.9*	18.5*	7.7*	1.6	8.2*
Cc1ccc(C(=O)Nc2ccc3c(c2)OCO3)cc1	5.6*	-1.7	3.3*	13.1*	43.2	19.9*	11.3*	6.0*	1.6	14.1*
Cc1ccc(NC(=O)c2ccc(OCC3CCCO3)cc2)nc1 (configuration not stated)	8.3*	0.3	0.0	11.6*	5.6	3.5	6.7*	3.3*	nt	nt
CCOc1ccc(C(=O)NCC(=O)Nc2cc(C)ccn2)cc1OCC	1.3	2.9	-0.6	3.8	0.3	1.5	nt	nt	nt	nt
O=C(NC1CCCN(Cc2ccc(Cl)cc2)C1)c1c(F)ccc(F)c1F (configuration not stated)	-0.4	-0.6	-1.3	0.2	-2.7	-0.8	nt	nt	nt	nt
O=C(O)c1cc(N/N=C/C=C/c2ccccc2)ccc1Cl	8.6*	1.3	0.1	10.1	12.9	5.3	11.8*	6.2*	nt	nt
COc1ccc(-c2cn3ccc4ccccc4c3n2)cc1	7.1*	2.0	5.2*	18.5*	48.2*	23.4*	18.5*	9.6*	2.1	23.1*
O=C(Nc1nc2ccccc2[nH]1)c1ccc(Br)o1	6.0*	1.8	1.4*	16.7*	19.0	10.7*	7.9*	5.2*	1.0	7.4*
Clc1ccc(OCc2nc(-c3ccncc3)no2)c(Br)c1	5.9*	4.0	1.2*	12.8*	5.5	8.3*	11.8*	8.5*	1.2	6.2*
CC1CCN(C(=O)CCc2nnc3ccc(NCCCN4CCCC4=O)nn23)CC1	0.1	0.5	-0.8	-1.0	0.5	-1.4	nt	nt	nt	nt
CCOc1ccc(NC(=O)N(C2CCCCC2)C(C)c2cccnc2)cc1 (configuration not stated)	-0.8	0.0	-1.5	-0.8	6.4	-3.5	nt	nt	nt	nt
O=c1cc(-c2ccccc2)oc2ccc3ccccc3c12	4.6*	-5.2	0.7	4.8	nt	8.7*	0.1	-3.8	0.6	9.8*
COC(=O)C(Cc1c[nH]c2ccccc12)NC(=O)c1ccc2nc[nH]c2c1 (configuration not stated)	8.7*	4.5*	2.1*	14.0*	nt	8.3*	12.9*	6.0*	0.8	6.9*
